BRCT PPI green = blocks human BRCA1 BRCT binding to phosphopeptide, green readout; P38398; AID 875; BRCA1 BRCT-phosphopeptide binding, green fluorescence polarization; Potency, µM (titrated, usually from 76.9 µM), for the others: at the top dose activity change, negative = inhibition, most hits filed as inhibitors; hit rate 0.05% among 75,000;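 further: potency means the concentration at half of the fitted maximal effect; plate controls were peptide without protein for full effect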
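Fluorescence polarization: His-tagged BRCT (~35 kDa BRCA1 C-terminus, 250 nM) bound to 100 nM fluorescein-labeled phosphorylated 10-aa BACH1 peptide, pH 7.3 phosphate buffer with DTT and Tween 20. Compounds incubated 12 min at room temperature; inhibition read as lowered polarization.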
YjeE inh = displaces an ADP probe from E. coli YjeE (TsaE); P0AF67; purified YjeE enzyme, qHTS inhibition assay; Potency, µM; hit rate 0.05% among 71,000; AID 605
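Fluorescence polarization of a BODIPY Texas Red–ADP probe (2 uM) bound to purified YjeE (10 uM) was read after 15 min room-temperature incubation with compounds. Loss of polarization marks inhibitors; ADP serves as titrated control.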
15-hLO inh = 15-hLO (ALOX15) enzyme inhibition; purified 15hLO-1, xylenol orange hydroperoxide absorbance; Potency, µM (highest dose often 57.1 µM), for inactives: at the top dose activity change, negative = inhibition, usual class: inhibitors; hit rate 1.4% among 74,000; further: potency means the concentration at half of the fitted maximal effect; on the % scale 0 is the no-effect control and ±100 the full control effect; nearly all actives have a fitted effect of over 55% in size
Target sequence (P16050 whole entry, looked up): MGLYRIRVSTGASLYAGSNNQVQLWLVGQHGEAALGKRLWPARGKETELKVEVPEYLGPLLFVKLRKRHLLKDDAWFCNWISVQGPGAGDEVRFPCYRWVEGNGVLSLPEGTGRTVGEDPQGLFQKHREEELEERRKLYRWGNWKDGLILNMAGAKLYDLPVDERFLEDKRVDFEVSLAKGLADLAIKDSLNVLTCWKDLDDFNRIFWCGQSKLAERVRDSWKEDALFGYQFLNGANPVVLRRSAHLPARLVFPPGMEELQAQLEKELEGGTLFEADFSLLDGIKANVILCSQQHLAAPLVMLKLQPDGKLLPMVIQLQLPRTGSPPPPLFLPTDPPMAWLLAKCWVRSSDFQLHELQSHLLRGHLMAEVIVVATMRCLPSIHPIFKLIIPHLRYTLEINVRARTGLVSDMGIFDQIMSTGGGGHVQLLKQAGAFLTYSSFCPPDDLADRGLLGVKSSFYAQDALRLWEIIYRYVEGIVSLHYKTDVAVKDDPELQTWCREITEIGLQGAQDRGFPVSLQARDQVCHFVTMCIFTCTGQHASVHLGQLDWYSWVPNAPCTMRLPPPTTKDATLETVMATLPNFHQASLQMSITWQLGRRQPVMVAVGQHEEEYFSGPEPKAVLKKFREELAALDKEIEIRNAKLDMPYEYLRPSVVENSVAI
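Quantitative HTS in 25 mM Hepes pH 7.5 containing 0.01% Triton X-100: human 15hLO-1 at 40 nM, arachidonic acid at 50 uM, 6 min turnover. Product quantified via ferrous oxidation/xylenol orange, 573:405 nm absorbance ratio.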
DNA Pol III inh = inhibitors of bacterial DNA polymerase III holoenzyme; Potency, µM (titrated, usually from 57.1 µM), for the others: at the top dose activity change, negative = inhibition; hit rate 0.25% among 71,000; reconstituted DNA polymerase III holoenzyme replication, biochemical; further: potency means the concentration at half of the fitted maximal effect; on the % scale 0 is the no-effect control and ±100 the full control effect
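Reconstituted *E. coli* holoenzyme (0.35 nM Pol III, 1 nM beta, 154 nM SSB, 2 nM primase) was preincubated with compound for 15 min at RT. Synthesis on 1.4 nM ssM13Gori ran 35 min, then was stopped with PicoGreen/EDTA and read as dsDNA fluorescence.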
BRCT inh red = disrupts BRCA1 BRCT binding to phosphoprotein, red fluorophore readout; P38398; BRCT-phosphopeptide binding, red fluorescence polarization; Potency, µM (highest dose often 76.9 µM), inactives show at the highest dose activity change, negative = inhibition, actives largely listed as inhibitors; hit rate 0.03% among 75,000; AID 892; further: on the % scale 0 is the no-effect control and ±100 the full control effect
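Rhodamine-labelled pBACH1 10-mer (100 nM) bound to BRCT domain (100 nM) at pH 7.3; compounds incubated 12 min room temperature, polarization read. Free peptide defines full inhibition; unlabelled decapeptide titrated as control.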
Tau filament bind = tau filament binding; recombinant tau filaments, thioflavin S fluorescence, 15 h; filaments grown with octadecylsulfate alongside compound; Potency, µM (series often up to 57.1 µM), inactives show at the top dose activity change, negative = inhibition; hit rate 2% among 71,000;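 further: potency means the concentration at half of the fitted maximal effect; on the % scale 0 is the no-effect control and ±100 the full control effect; actives lower thioflavin S fluorescence by blocking filaments or displacing dye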
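Thioflavine S fluorescence (ex 450, em 510 nm) reports filaments formed from 1 uM human tau plus 30 uM ODS over 15 h at 37 C (10 mM HEPES pH 7.4, 100 mM NaCl, 5 mM DTT); compounds displacing dye or blocking filaments lower signal.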
Active calls of the source: *; i = inactive; ? = inconclusive; . = no result given; [ ] = dose if it differs, or a comment. Compounds with a hit are over-represented: about 3.1% of the library has one in this group of screens. The call rests on the fitted dose curve; in most records, active means well fitted curve in the direction sought with a large enough effect; inconclusive means small, poorly fitted or top-dose-only effect, or another doubt; inactive means no such curve, though single readings can be large; an effect the other way counts as inactive or inconclusive.

SMILES	BRCT PPI green	YjeE inh	15-hLO inh	DNA Pol III inh	BRCT inh red	Tau filament bind
CCc1cc(N2CCOCC2)cc2c1[nH]c1ccccc12	-4%	i	-28%	-4%	-3%	25µM*
Cc1cc(N=Cc2c(O)ccc3ccccc23)no1	-1%	i	-15%	-6%	1%	-21%
CC(C)c1ccc(NC(=O)C2CC(=O)N=C(N)S2)cc1 (stereo not drawn)	-2%	i	25µM*	-2%	-1%	-10%
CC(=O)Nc1nc(-c2ccccc2)nc(-c2ccccc2OC(C)=O)n1	3%	i	16µM*	-8%	-3%	1.3µM*
CC(=O)OC1CC2C(C)(C)C(O)CC[C@@]2(C)C2CC[C@@]3(C)C(c4ccoc4)OC(=O)C4O[C@@]43[C@]12C (stereo partly drawn)	1%	.	-10%	.	2%	.
COc1ccc(S(=O)(=O)Nc2ccc3c(c2)OCO3)cc1C(=O)O	-1%	.	-2%	.	2%	.
COC(=O)CC1C(C)(C)C(OC(C)=O)[C@@]2(O)C=C3C4CC(=O)OC(c5ccoc5)[C@]4(C)CCC3[C@@]1(C)C2=O (stereo partly drawn)	0%[3.08 µM]	.	1%	.	0%	.
CC(=O)OCC(=O)[C@@]1(O)CC[C@@H]2[C@@H]3CCC4=CC(=O)CC[C@@]4(C)[C@H]3C(=O)C[C@]21C	.	i	.	2%	.	-1%
COc1ccc(N2CSC3=C(C#N)C(c4ccc(OC)c(OC)c4)CC(=O)N3C2)c(OC)c1 (stereo not drawn)	23%	i	4µM*	-16%	1%	20µM*
Cc1ccc(-n2nnnc2SCC(=O)NCCC2=CCCCC2)c(C)c1	-1%	i	32µM*	1%	0%	-6%
Cc1noc(C)c1-c1cc(Nc2ccccc2)ncn1	-5%	i	-20%	-9%	-2%	-4%
c1cc2c(cc1Nc1nc(-c3ccc4c(c3)OCO4)cs1)OCCO2	6%	i	-30%	-4%	0%	25µM*
CC1Cc2ccccc2N1C(=O)c1cnsn1 (stereo not drawn)	-1%	i	4µM*	4%	-2%	-7%
COc1ccc(C2c3c(oc4ccc(F)cc4c3=O)C(=O)N2CCN2CCOCC2)cc1OC (stereo not drawn)	-1%	i	-5%	-3%	2%	-7%
CC(CC(O)C1OC1(C)C)C1CCC2(C)C3=CCC4C(C)(C)C(=O)CCC4(C)C3CC[C@@]12C (stereo partly drawn)	-2%[3.08 µM]	.	-9%	.	0%	.
CC(C)=CCc1c(O)cc(O)c2c1O[C@H](c1ccccc1)CC2=O	0%	i	2%[25.6 µM]	-2%	-1%	40µM*
CC(C)c1ccccc1S(=O)c1ccccc1C(C)(C)O (stereo not drawn)	0%[15.4 µM]	i	3%[11.4 µM]	2%[11.4 µM]	-2%[15.4 µM]	-2%[11.4 µM]
CNc1ccc(O)cc1	-1%	i	?	-16%	-4%	20µM*
CC1(C)[C@@H](O)CC[C@@]2(C)[C@H]1CC[C@]1(C)[C@H]2C(=O)C=C2[C@@H]3C[C@@](C)(C(=O)O)CC[C@]3(C)CC[C@@]21C	.	i	.	-8%	.	?
Nc1cc(-c2ccccc2)ccc1O	-1%	i	7.9µM*	-4%	0%	25µM*
CCN(CC)c1nc(C#N)cc(-c2ccc(OC)cc2)n1	-1%	i	-17%	-1%	-4%	13µM*
CN(Cc1ccco1)c1nc(-c2ccccc2C(F)(F)F)nc2ccccc12	-2%	i	16µM*	0%	1%	0%
C/C(=N\O)c1ccc(N2C(=O)C3CC=C(Cl)CC3C2=O)cc1 (stereo not drawn)	-1%	i	2%[11.4 µM]	-4%[11.4 µM]	0%	3.2µM*
Cc1c(Cc2ccccc2)sc(N)c1C(N)=O	1%	i	?	4%	0%	16µM*
C[N+](C)(C)c1cc2c(nn1)Nc1ccccc1S2	-2%[15.4 µM]	i	?	-11%[11.4 µM]	-2%[15.4 µM]	-27%[11.4 µM]
SMILES	BRCT PPI green	YjeE inh	15-hLO inh	DNA Pol III inh	BRCT inh red	Tau filament bind
N#Cc1ccsc1NC(=O)CSc1ncn[nH]1	3%	i	6%	-10%	1%	1%
CCOc1ccccc1N1CSC2=C(C#N)C(c3c(OC)ccc4ccccc34)CC(=O)N2C1 (stereo not drawn)	-2%	i	?	-8%	1%	25µM*
COc1cccc(-c2cnc(NCc3cc(Cl)ccc3O)n2C)c1	-1%	i	32µM*	-1%	-2%	30%
COC(=O)[C@@H]1C[C@H]1[C@@H](NC(=O)OCc1ccccc1)c1ccccc1	.	i	.	-12%	.	-3%
CCOC(=O)C1CCN(C(=O)Nc2ccc3nc(-c4ccco4)c(-c4ccco4)nc3c2)CC1	-29%	i	5µM*	13µM*	?	0.79µM*
CN1Cc2cc(C(=O)c3cc(Cl)cc(CSc4ncccn4)c3O)cnc2NC1=O	4%	i	-18%	-6%	1%	16µM*
C[C@@]1(CO)[C@H](O)CC[C@]2(C)[C@@H]1CC[C@H]1C[C@H]3C[C@]12CC[C@]3(O)COC(=O)CN	-2%[15.4 µM]	i	2%[11.4 µM]	-2%[11.4 µM]	-1%[15.4 µM]	22%[11.4 µM]
Cc1cccc(CNc2cc(-c3ccoc3)ncn2)c1	5%	i	-3%	0%	0%	-5%
CCCCCCSC1=C(C#N)C(c2ccc(O)cc2)CC(=O)N1 (stereo not drawn)	0%	i	20µM*	2%	-3%	44%
C=C(C)CSc1nc(N)c(C#N)c(-c2ccc(C)cc2)c1C#N	0%	i	32µM*	-2%	1%	208%
CN(C)CCCN1c2ccccc2Sc2cnccc21	2%[15.4 µM]	i	24%[11.4 µM]	-9%[11.4 µM]	3%[15.4 µM]	-24%[11.4 µM]
COC1C(O)C(CO)OC1n1cnc2c(=O)[nH]c(N)nc21 (stereo not drawn)	-2%	.	14%	.	-2%	.
C=Cc1c(C)c2cc3[nH]c(cc4nc(cc5nc(cc1[nH]2)C(C)=C5CCC(=O)O)C(CCC(=O)O)=C4C)c(C)c3C=C	-1%[3.08 µM]	?	?	-17%	-18%	5µM*
C=CC(C1=CC(=O)C=CC1=O)c1ccccc1 (stereo not drawn)	-1%[3.08 µM]	.	?	.	-1%	.
O=c1oc(-c2ccco2)nc2ccccc12	3%	i	-6%	-7%	-1%	42%
COC(=O)CC[C@@H](C)[C@@H]1CC[C@@H]2[C@@H]3CC[C@H]4C[C@@H](O)CC[C@@]4(C)[C@@H]3CC[C@]21C	3%[15.4 µM]	i	16%[11.4 µM]	-6%[11.4 µM]	0%[15.4 µM]	21%[11.4 µM]
C=CCSC1=N/C(=C\c2ccc3c(c2)OCO3)C(=O)S1	-2%	i	-22%	4%	0%	19%
COc1ccc2[nH]c(C(=O)O)c(NS(=O)(=O)c3ccc(OC)c(OC)c3)c2c1	0%	i	-22%	-7%	0%	20µM*

Bioassay records (PubChem)
